Compounds with a hit are over-represented: about 13% of the library has one in this group of screens.
Pf growth 48h: P. falciparum growth inhibition at 48 hours (one generation); P. falciparum luciferase growth in erythrocytes, 48 h; Potency, µM (top dose mostly 28.7 µM), most hits filed as inhibitors; actives 5.9% (n = 310,000); AID 504832
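A one-generation exposure of luciferase-tagged malaria parasites in RPMI 1640/Albumax erythrocyte culture, 37 C and 5% CO2. Inhibition is inferred from decreased luminescence after adding detection reagent.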
HCMV inh: inhibitors of human cytomegalovirus; HFF cells, HCMV-luciferase reporter, 72 h; hits give low values; actives 4.5% (n = 410,000); activity change, negative = inhibition, % at 57.5 µM; AID 1259415; in the data active = activity change below about -60%; inconclusive = no clear call, values can overlap the other calls; inactive = above about -39%
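Luciferase read-out from HCMV-luciferase-infected HFFs (MOI 1 PFU/cell) 72 h post infection at 37C; compounds added after 16 h cell attachment; activity normalized between buffer-only basal and Salinomycin (10uM) inhibitor controls.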
HCV inhibitor: blocks hepatitis C virus. AID 651820. actives 3.4% (n = 340,000). Potency, µM (series often up to 41.8 µM), usual class: inhibitors. Huh7.5.1 HCVcc-Cre infection, luciferase reporter, 44 h
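Cells (1,000/well) were plated 4 h before compound, then infected with HCVcc-Cre virus (~0.5 moi). After 44 h further culture, infection was read as luciferase luminescence following a 15 min substrate incubation at room temperature.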
Pf growth 96h: inhibits malaria parasite growth, 96 h; P. falciparum luciferase reporter growth, 96 h; Potency, µM (series often up to 28.7 µM), hits mostly inhibitors; actives 6.9% (n = 320,000); AID 504834
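P. falciparum expressing integrated firefly luciferase grown in erythrocytes (2% hematocrit, 0.05% parasitemia final) with compounds for 96 hours at 37 C, 5% CO2. Growth inhibition read as loss of luminescence after adding luciferase detection reagent.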
A number is an active result; – = inactive; ? = inconclusive; · = not tested or not shown; ! = not confirmed by another sample; [ ] = dose if it differs, or a comment. Unless noted, calls come from the whole dose curve; as a rule, active = well fitted inhibition curve with a large enough effect; inconclusive = small, poorly fitted or top-dose-only effect, or another doubt; inactive = no such curve, though single readings can be large or run the other way.

SMILES | Pf growth 48h | HCMV inh | HCV inhibitor | Pf growth 96h
CCCSCCCNC(=O)C1CCN(c2nn3cc(-c4ccc(F)cc4)nc3s2)CC1 | · | – | · | ·
CCc1ccccc1NC(=O)c1sc(-n2nc(C)c(Cc3ccc4c(c3)OCO4)c2C)nc1C | · | – | · | ·
COc1ccc2c(CNC3CCCCCC3)c(C(=O)O)n(Cc3ccc(C)cc3)c2c1 | · | – | · | ·
O=C(c1noc2c1CCc1ccccc1-2)N1CCOCC1 | – | – | – | –
O=S(=O)(Nc1cccc(-c2nc3cccnc3s2)c1)c1ccc2c(c1)OCCO2 | – | -64 | ? | –
C[C@@H]1CN=C2N(CCNC(=O)CCC3CCCCC3)[C@H](Cc3ccc(O)cc3)CN21 | – | ? | – | 13µM
CCOC(=O)C1=C(C)N=c2sc(=Cc3ccc(OCC(=O)O)cc3)c(=O)n2C1c1ccc(Cl)cc1 (centres undefined) | · | – | · | ·
COc1cccc(-c2c(-c3cc(OC)cc(OC)c3)n(C)c3ccc(-c4cccc5[nH]ccc45)cc23)c1 | 1.9µM | – | ? | ?
Cc1c2cnn(CC(=O)Nc3ccc(F)cc3F)c(=O)c2c(C)n1Cc1cccc(Cl)c1 | · | – | · | ·
O=C(Nc1cccc(-c2nc3ccccc3[nH]2)c1)c1cccc(NC(=O)c2ccco2)c1 | ? | -102 | 3.5µM | ·
COc1ccc(S(=O)(=O)NCC2CCCN(C(=O)c3cccnc3)C2)cc1 (centres undefined) | – | -60.1 | – | –
O=C1CCSc2ccc(S(=O)(=O)Nc3ccc(Cl)c(C(F)(F)F)c3)cc2N1 | · | – | · | ·
CN(C)c1ccc(CNC(=O)c2cc3ccccn3n2)cc1 | · | – | · | ·
O=C(CN1CCCCCC1)Nc1ccc(Br)cc1 | · | – | · | ?
CCOC1=C2[C@H](c3ccccc3)N(S(=O)(=O)c3ccc(C)cc3)C(C(C)(C)C)[C@H]2C(C#N)(C#N)C(C#N)(C#N)C1 (some centres undefined) | · | -100.3 | · | ·
COc1ccc(-c2noc(N3CCCC(C(=O)Nc4ccc(F)cc4F)C3)n2)cc1 (centres undefined) | – | – | ? | 9.3µM
O=C(Cc1cccs1)NNC(=O)C12CC3CC(CC(C3)C1)C2 | 10µM | – | – | –
O=C(/C=C/c1ccco1)Oc1cccc2cccnc12 | 5.22µM | -72.2 | ? | 5.86µM
CC(C)(C)c1ccc(C(=O)c2c[nH]c(C(=O)NCc3cccnc3)c2)cc1 | 8.3µM | – | – | 5.2µM
CCN(CC)C(=O)c1sc2nc(-c3cccs3)cc(-c3ccc(Cl)cc3)c2c1N | ? | – | ? | 7.4µM
C=CCCC(=O)Nc1nc(C)c(-c2csc(Nc3ccccc3OC)n2)s1 | 9.3µM | – | ? | 17µM
O=c1[nH]c(C2CCCN(S(=O)(=O)c3ccccc3Cl)C2)nc2c1nnn2Cc1ccc2c(c1)OCCO2 (centres undefined) | ? | – | – | 13µM
OCCN1CCN(CC(O)COc2ccc3ccccc3c2)CC1 (centres undefined) | – | – | – | ·
CC(=O)NN1C(=O)c2ccc3c4c(ccc(c24)C1=O)C(=O)N(NC(C)=O)C3=O | ? | -104 | 10µM | ?
COc1ccc(C)cc1NC(=O)N1CCN(c2cc(-c3noc(C)n3)ccc2C)CC1 | · | – | · | ·
SMILES | Pf growth 48h | HCMV inh | HCV inhibitor | Pf growth 96h
CN(C)c1ccc(/C=C/C=C/c2sc3ccccc3[n+]2C)cc1 | – | -95 | ? | –
COc1ccc2c(c1)OC[C@H]1[C@H]2N2C(=O)c3cc(Cl)ccc3NC(=O)[C@@]2(C)[C@H]1c1ccccc1 | 9.3µM | · | ? | 3.3µM
CN(C)C(CNc1ccc(C(F)(F)F)cn1)c1ccccc1 (centres undefined) | – | – | – | –
COc1ccc(C(=O)N(Cc2ccccc2)c2cccc(C)c2)c(OC)c1OC | – | – | ? | ?
Cc1ccc(C(C)NC(=O)/C(C#N)=C\c2c(C)[nH]c3ccccc23)cc1 (centres undefined) | · | -61 | – | ?
CC(C)(C)C(=O)N1CCN(c2ccc([N+](=O)[O-])c(-n3nc(-c4ccccc4)c4ccccc4c3=O)c2)CC1 | 5.2µM | – | – | 9.3µM
COc1ccccc1COc1ccc2c(C)c(CC(=O)O)c(=O)oc2c1C | – | – | – | 6.6µM
Cc1cc(=O)[nH]c2nnc(SCc3ccc(F)cc3)n12 | · | – | · | ·
O=C(NCc1ccccc1)c1sc(=S)n2c1[nH]c(=O)c1ccccc12 | – | – | – | 13µM
Cn1c(=O)oc2cc(S(=O)(=O)NC(Cc3ccccc3)C(=O)Nc3ccc(F)c(Cl)c3)ccc21 (centres undefined) | · | – | · | ·
CC(C)c1ccc(Nc2ncnc3c2nc2n3CCCC2)cc1 | · | – | · | ·
CC1=C(C(=O)OCC(C)C)C(c2cc3c(cc2Br)OCO3)NC(=O)N1C (centres undefined) | 10µM | – | ? | –
CCOC(=O)C1=C(C)c2ccccc2N(S(=O)(=O)C(F)(F)F)C1C(=O)OCC (centres undefined) | · | – | –[8.37 µM] | ·
CCOC(=O)c1ccccc1NC(=O)COc1coc(CN2CCc3ccccc32)cc1=O | ? | – | ? | 12µM
Cc1cccc2nc(-c3ccccn3)c(Nc3ccccc3)n12 | · | -82 | · | ·
CC1(C)Cc2c(C#N)c(N3CCOCC3)nc(-c3ccccc3)c2CO1 | 10µM | – | – | ?
CN1CCN(C(=O)Nc2cccc(Cl)c2)c2cccnc21 | · | – | · | ·
CCCN1CCN(C(=O)CN2C(=O)CC(C)(C)S(=O)(=O)c3ccccc32)CC1 | – | ? | – | 15µM
CCCNC(=O)CN(C)S(=O)(=O)c1c(C)cc(C)cc1C | 7.4µM | – | – | 10µM
CC(=O)Oc1ccc(C(=O)Nc2ccc3c(c2)C(=O)N(CCC(=O)O)C3=O)cc1 | · | – | – | 11.7µM
COc1ccc(S[C@]2(c3nc(C)no3)CC(=O)N(C(=O)c3ccccc3)[C@@H]2c2ccc(OC)cc2)cc1 | · | – | · | ·
CCOP(=O)(OCC)C(Nc1ccccn1)c1ccccc1 (centres undefined) | – | – | – | –
COc1cccc(N2CCN(CC(=O)NC3=Nc4ccccc4N=C(C)C3c3ccccc3)CC2)c1 (centres undefined) | ? | – | ? | ?
COc1ccccc1C(=O)N(Cc1ccccc1)c1ccc(C)cc1 | ? | – | – | ?
C/C(=N\NC(=O)CNC(=O)C(c1ccccc1)c1ccccc1)c1ccc(C(C)(C)C)cc1 | – | -76 | – | –
SMILES | Pf growth 48h | HCMV inh | HCV inhibitor | Pf growth 96h
COc1ccc(CCNC(=O)C2(c3ccccc3)CC2)cc1 | – | · | – | –
O=C(Nc1ccccc1N1CCN(C(=O)c2ccc(Cl)cc2)CC1)c1ccc(Br)cc1 | · | – | ? | ?
CCO[C@@H]1OC(C(=O)N2CCN(Cc3ccc4c(c3)OCO4)CC2)=C[C@H](c2cn(C(C)=O)c3ccccc23)[C@H]1CCCO | 1.3µM | – | – | 4.1µM
CCN1CCN(Cc2c(O)ccc3c2O/C(=C\C=C\c2ccccc2OC)C3=O)CC1 | 2.9µM | – | – | 4.1µM
CCOc1ccc(CNC(=O)c2cnc3c(C)cccn3c2=O)cc1 | · | – | · | ·
CCN(CC)CCOc1ccc(/C(=C(/Cl)c2ccccc2)c2ccccc2)cc1 | 9.3µM! | -71! | 7.9µM | 9.3µM
CCOC(=O)C[N+](C)(C)CCOC1CC2CCC1(C)C2(C)C (centres undefined) | 2.1µM | – | – | –
CCc1cccc(C)c1NC(=O)Cn1nc(C)c2nn(-c3ccc(Cl)cc3)c(C)c2c1=O | · | -62 | · | ·
COc1cccc(N2CCN(C(=O)c3ccc(CS(=O)c4ccccc4Cl)o3)CC2)c1 (centres undefined) | ? | -95.6 | ? | –
Clc1ccc2c(c1)C(c1cccs1)=NNC(c1cccnc1)=N2 | – | ? | – | 1.65µM
CCCCCn1c(NCc2ccc(OC)cc2)nc2ccccc21 | · | – | · | ·
CC(=O)OCc1cnc(C)c2oc(=O)c(C(=O)Nc3cc(F)ccc3C)cc12 | · | – | · | ·
Cc1ccc(-n2nc3c(=O)n(CC(=O)NCc4ccccc4)nc(C)c3c2C)cc1 | – | – | ? | –
CC(=O)Nc1ccc(S(=O)(=O)N2c3ccc(F)cc3CCC2C)cc1 (centres undefined) | · | – | – | ·
Cc1ccc(SCCC(=O)NCc2ccco2)cc1 | – | – | – | –
COc1cccc(NC(=O)C2CCN(c3ccc(Sc4ccc(C)cc4)nn3)CC2)c1 | · | – | · | ·
